High-throughput results: PubChem, National Center for Advancing Translational Sciences (NCATS)
A selection: hits, their analogues and other compounds. The true share with any hit is near 9.9%.
KB-3-1 cytotox: kills parental KB-3-1 adenocarcinoma cells. AID 1347075. hit rate 1.4% among 400,000. KB-3-1 viability, CellTiter-Glo ATP luminescence, 72 h. Potency, µM (highest dose often 46.1 µM), most hits filed as cytotoxic; also: potency is read from the fitted curve at half-maximal effect; % is scaled to controls: 0 for no effect and ±100 for the full control effect; nearly all actives have a fitted effect of over 60% in size
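Using CellTiter-Glo luminescence, growth of non-resistant KB-3-1 adenocarcinoma cells is assessed 72 h after pin-tool compound addition at 37 °C. Normalized responses across the concentration series yield fitted curves.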
MCF10A rerep: inducers of DNA re-replication in MCF 10A breast cells; MCF 10A DNA re-replication, Hoechst nuclear intensity, 48 h; Potency, µM (top dose mostly 46.1 µM), without a hit: at the highest dose activity, positive = re-replication, most hits filed as activators; hit rate 2.9% among 350,000; also: potency is read from the fitted curve at half-maximal effect; % of control where 0% means no effect; nearly all actives have a fitted effect of over 50% in size
KB-V1 cytotox: KB-V1 MDR subline cytotoxicity; KB-V1 MDR cells viability, CellTiter-Glo, 72 h; Potency, µM (series often up to 46.1 µM), actives largely listed as cytotoxic; hit rate 3.4% among 400,000; AID 1347076; also: potency is read from the fitted curve at half-maximal effect; % is scaled to controls: 0 for no effect and ±100 for the full control effect; nearly all actives have a fitted effect of over 60% in size
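Luminescent ATP read-out (CellTiter-Glo, 10 min) measures survival of drug-selected KB-V1 MDR cells after 72 h, 37 degrees C compound exposure. Medium: phenol-red-free DMEM, 10% FBS. Values from fitted concentration-response curves.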
IL-1B inflam inh: blocks inflammasome-driven IL-1 beta release. THP-1 LPS/ATP IL-1B secretion, AlphaLISA, 16 h; hits give low values. activity change, % at 57.5 µM. hit rate 4.7% among 360,000; in the data active = activity change below about -50%; inconclusive = mostly about -30% to -49%; also: % is scaled to controls: 0 for no effect and ±100 for the full control effect
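Secreted IL-1B measured by AlphaLISA bead assay after 16 h compound exposure of THP-1 cells; compounds (final up to 57.5 uM) added 1 h before LPS (250 ng/mL) and ATP (1.25 mM) stimulation; lower signal means less secretion.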
SW480 rereplic: inducers of DNA re-replication in SW480 colon cancer cells | SW480 DNA re-replication, Hoechst DNA content imaging, 48 h | Potency, µM (titrated, usually from 46.1 µM), inactives show at the highest dose re-replication activation, usual class: activators | hit rate 1.8% among 340,000; also: potency is read from the fitted curve at half-maximal effect; % of control where 0% means no effect; nearly all actives have a fitted effect of over 55% in size
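Treated cells incubate 48 hr (37 C, 5% CO2), are stained 40 min with Hoechst, and nuclear fluorescence is enumerated; a rise in nuclei with high DNA signal marks re-replication.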
Starred values were filed as active, the others as inactive. Unless noted, calls follow the shape of the dose curve; as a rule, active = well fitted curve in the direction sought with a large enough effect; inconclusive = small, poorly fitted or top-dose-only effect, or another doubt; inactive = no such curve, though single readings can be large; an effect the other way counts as inactive or inconclusive.

How did Cc1onc(-c2ccccc2)c1C(=O)N/N=C(\N)COc1ccc(Cl)cc1 do in these assays?
KB-3-1 cytotox: inconclusive; MCF10A rerep: 15%; KB-V1 cytotox: 15µM*; IL-1B inflam inh: 6; SW480 rereplic: 12%

Results for CN(C)c1ccc(/C=C(\C#N)C(=O)Nc2nc3c(s2)CCN(Cc2ccccc2)C3)cc1 ?
KB-3-1 cytotox: inactive; MCF10A rerep: inconclusive; KB-V1 cytotox: inconclusive; IL-1B inflam inh: 20; SW480 rereplic: 14%

How did CC(C)n1cnnc1SCC(=O)NC(=O)c1ccccc1 do in these assays?
KB-3-1 cytotox: inactive; MCF10A rerep: 1%; KB-V1 cytotox: inactive; IL-1B inflam inh: 13; SW480 rereplic: -296%

Results for O=C(CNc1cccc([N+](=O)[O-])c1)NCCCc1ccccc1 ?
KB-3-1 cytotox: inactive; MCF10A rerep: -3%; KB-V1 cytotox: inactive; IL-1B inflam inh: -96*; SW480 rereplic: -5%

How did CN(Cc1ccc(Cl)cc1Cl)C(=O)c1cccc(S(=O)(=O)NCc2ccccc2)c1 do in these assays?
KB-3-1 cytotox: inconclusive; MCF10A rerep: 3%; KB-V1 cytotox: 5.2µM*; IL-1B inflam inh: inconclusive; SW480 rereplic: -4%

Results for CC(C)C[C@H]1CNC(=S)N1CC1CCCN1C[C@H](Cc1ccc(O)cc1)N1C[C@H](Cc2ccccc2)N(CC2CCCCC2)C1=S (stereo partly drawn) ?
KB-3-1 cytotox: inactive; MCF10A rerep: inconclusive; KB-V1 cytotox: inactive; IL-1B inflam inh: -54*; SW480 rereplic: 3%

How did O=C(NCc1ccc(F)cc1F)Nc1cnccc1C(F)(F)F do in these assays?
KB-3-1 cytotox: inactive; MCF10A rerep: -3%; KB-V1 cytotox: inactive; IL-1B inflam inh: 0; SW480 rereplic: 4%

Results for CCn1c(CCNC(=O)c2ccc(C)cc2)nnc1SCc1ccc(Cl)c(Cl)c1 ?
KB-3-1 cytotox: inactive; MCF10A rerep: -5%; KB-V1 cytotox: inactive; IL-1B inflam inh: inconclusive; SW480 rereplic: -2%

What do the screens show for `Cn1c(=O)c2cc(NC(=O)NCc3ccc(Cl)cc3Cl)ccc2n1Cc1ccccc1`?
KB-3-1 cytotox: inactive; KB-V1 cytotox: inactive; IL-1B inflam inh: -60*

How did Cc1onc(-c2ccccc2Cl)c1C(=O)N/N=C(\N)COc1ccc(Cl)cc1 do in these assays?
KB-3-1 cytotox: inconclusive; MCF10A rerep: 15%; KB-V1 cytotox: 15µM*; IL-1B inflam inh: -13; SW480 rereplic: -1%

Results for COc1ccccc1/C=C/c1ccnc2ccccc12 ?
KB-3-1 cytotox: inactive; KB-V1 cytotox: inactive

What do the screens show for `COc1cc2nc(SCc3ccc(Cl)cc3)n3nc(CCn4nc(C)cc4C)nc3c2cc1OC`?
KB-3-1 cytotox: inactive; KB-V1 cytotox: inconclusive

How did COc1ccc(C(=O)COC(=O)CN2C(=O)c3ccccc3C2=O)c(OC)c1 do in these assays?
KB-3-1 cytotox: inactive; MCF10A rerep: 8%; KB-V1 cytotox: inactive; IL-1B inflam inh: inactive; SW480 rereplic: -2%

What do the screens show for `CCC(CC)C(=O)Nc1cc(-c2nc3cccnc3s2)ccc1C`?
KB-3-1 cytotox: inactive; KB-V1 cytotox: inactive

Results for COC(=O)C1=CN(Cc2cccs2)C=C(C(=O)OC)C1c1cccc(Cl)c1 ?
KB-3-1 cytotox: inactive; MCF10A rerep: 7.3µM*; KB-V1 cytotox: inconclusive; IL-1B inflam inh: -29; SW480 rereplic: inconclusive

Results for COc1cccc(/C=N/Nc2nc3ccccc3n3cnnc23)c1O ?
KB-3-1 cytotox: inconclusive; MCF10A rerep: inconclusive; KB-V1 cytotox: 6.5µM*; IL-1B inflam inh: -112*; SW480 rereplic: inconclusive

What do the screens show for `C[n+]1c(-c2ccccc2)cc2c(=Cc3ccccc3)c3ccccc3n21`?
KB-3-1 cytotox: inconclusive; MCF10A rerep: 21µM*; KB-V1 cytotox: inconclusive; IL-1B inflam inh: -100*; SW480 rereplic: inconclusive

How did O=C(N/N=C/C(Br)=C/c1ccccc1)c1cccs1 do in these assays?
KB-3-1 cytotox: inactive; MCF10A rerep: inconclusive; KB-V1 cytotox: inactive; IL-1B inflam inh: inconclusive; SW480 rereplic: inconclusive

Results for Cc1cc(S(=O)(=O)N2CCN=C2c2ccccc2)c(Cl)cc1Cl ?
KB-3-1 cytotox: inactive; MCF10A rerep: 1%; KB-V1 cytotox: inactive; IL-1B inflam inh: 21; SW480 rereplic: -2%

What do the screens show for `CCOC(=O)c1c2c(n(C)c1C)C(=O)C(=O)c1ccc(Br)cc1-2`?
KB-3-1 cytotox: 3.7µM*; MCF10A rerep: 2.1µM*; KB-V1 cytotox: 3.3µM*; IL-1B inflam inh: 37; SW480 rereplic: 2.6µM*

Results for Cn1cnc(S(=O)(=O)NC2CCN(Cc3c(F)cccc3Cl)CC2)c1 ?
KB-3-1 cytotox: inactive; MCF10A rerep: 13%; KB-V1 cytotox: inactive; IL-1B inflam inh: 20; SW480 rereplic: -1%

Results for CC(C)Oc1cc(NC(=O)CS(=O)CC(=O)N(C)C)c(Cl)cc1Cl (stereo not drawn) ?
KB-3-1 cytotox: inactive; MCF10A rerep: 8%; KB-V1 cytotox: inactive; IL-1B inflam inh: -11; SW480 rereplic: -2%

How did Cc1ccccc1OCC(=O)Nc1ccncc1 do in these assays?
KB-3-1 cytotox: inactive; MCF10A rerep: 11%; KB-V1 cytotox: inactive; IL-1B inflam inh: 10; SW480 rereplic: -7%

How did COc1cccc(C(=O)/C=C/c2ccc(SC)cc2)c1 do in these assays?
KB-3-1 cytotox: inactive; MCF10A rerep: inconclusive; KB-V1 cytotox: inactive; IL-1B inflam inh: -20; SW480 rereplic: inconclusive

How did Brc1ccc(Nc2ncnc3[nH]ncc23)cc1 do in these assays?
KB-3-1 cytotox: inconclusive; MCF10A rerep: 1%; KB-V1 cytotox: inconclusive; IL-1B inflam inh: 3; SW480 rereplic: -3%

How did CCOC(=O)c1c(NC(=O)c2ccccc2)sc2c1CCc1ccccc1-2 do in these assays?
KB-3-1 cytotox: inactive; MCF10A rerep: 21µM*; KB-V1 cytotox: inactive; IL-1B inflam inh: 25; SW480 rereplic: inconclusive

How did CON(c1nc(Cl)nc(N(C)C)n1)S(=O)(=O)c1ccccc1Cl do in these assays?
KB-3-1 cytotox: inconclusive; MCF10A rerep: 20%; KB-V1 cytotox: inactive; IL-1B inflam inh: -4; SW480 rereplic: 11%

How did Cc1nc2ccc(S(=O)(=O)NCC(=O)Nc3cccc(F)c3)cc2s1 do in these assays?
KB-3-1 cytotox: inactive; MCF10A rerep: 4%; KB-V1 cytotox: inactive; IL-1B inflam inh: 23; SW480 rereplic: 17%

How did Cc1ccccc1Nc1nc(N)nc(CCl)n1 do in these assays?
KB-3-1 cytotox: inconclusive; MCF10A rerep: inconclusive; KB-V1 cytotox: inactive; IL-1B inflam inh: -94*; SW480 rereplic: inconclusive

How did CN(CC(=O)Nc1cccc(F)c1)C(=O)CCCN1C(=O)c2cccc3cccc(c23)C1=O do in these assays?
KB-3-1 cytotox: inactive; MCF10A rerep: 4%; KB-V1 cytotox: inconclusive; IL-1B inflam inh: -65*; SW480 rereplic: 8%

Results for COc1ccc(S(=O)(=O)N2CCCCC2)cc1NC(=O)Cc1ccsc1 ?
MCF10A rerep: inconclusive; IL-1B inflam inh: 9; SW480 rereplic: 5%
